{"source": "paper PMC10954555", "data": [{"target": "RNA polymerase-associated protein LEO1 (UniProt Q8WVC0)", "assay": "other; cross-linking mass spectrometry; other", "values": [{"substance": "Parafibromin, Q6P1J9", "listed as a hit": "yes"}, {"substance": "RNA polymerase II-associated factor 1 homolog, Q8N7H5", "listed as a hit": "yes"}, {"substance": "RNA polymerase-associated protein CTR9 homolog, Q6PD62", "listed as a hit": "yes"}]}]}
